For one experiment, the target named is Actin, cytoplasmic 1 (UniProt P60709). As to the kind of experiment: cross-linking mass spectrometry.
Experiment [1] has as its target DNA replication licensing factor MCM5 (UniProt P33992). As to the kind of experiment: cross-linking mass spectrometry.
Experiment [2] addresses Acidic leucine-rich nuclear phosphoprotein 32 family member B (UniProt Q92688). As to the kind of experiment: cross-link between two proteins; cross-linking mass spectrometry.
In another experiment the target is Ankyrin-1 (UniProt P16157). The experiment is described as above.
Experiment [3] deals with Centrosomal protein of 85 kDa (UniProt Q6P2H3). The experiment is described as above.
For experiment [4], the target named is Heterogeneous nuclear ribonucleoprotein K (UniProt P61978). The experiment is described as above.
Another experiment has as its target Filamin-C (UniProt Q14315). Described as above.
Experiment [5] has as its target Heterogeneous nuclear ribonucleoprotein A/B (UniProt Q99729). The description is as above.
In experiment [6] the target is Heterogeneous nuclear ribonucleoprotein M (UniProt P52272). The description is as above.
For experiment [7], the target named is Leucine--tRNA ligase, cytoplasmic (UniProt Q9P2J5). The experiment is described as above.
The next experiment addresses Plastin-1 (UniProt Q14651). The experiment is described as above.
Experiment [8] has as its target Platelet-activating factor acetylhydrolase IB subunit alpha1 (UniProt Q15102). Described as above.
Experiment [9] addresses Splicing factor 3B subunit 3 (UniProt Q15393). Described as above.
A further experiment addresses Tubulin alpha-4A chain (UniProt P68366). The description is as above.
The target in a further experiment is Tubulin beta-2B chain (UniProt Q9BVA1). The experiment is described as above.
The target in the next experiment is Tubulin beta-4B chain (UniProt P68371). The experiment is described as above.
A further experiment deals with Zincore component SEPHS1 (UniProt P49903). The description is as above.
Experiment [10] addresses Heterogeneous nuclear ribonucleoproteins C1/C2 (UniProt P07910). As to the kind of experiment: cross-link between two proteins; affinity purification or IP with mass spectrometry; cross-linking mass spectrometry.
Experiment [11] addresses Heterogeneous nuclear ribonucleoprotein F (UniProt P52597). Described as above.
Experiment [12] concerns the target RNA binding motif protein, X-linked-like-1 (UniProt Q96E39). The description is as above.

The results in this text go back to article PMC12350791.

Formin-like protein 1, O95466: the “listed as a hit” value with Actin, cytoplasmic 1 was “yes”.
Consider “DNA replication licensing factor MCM4, P33991”, for which, in experiment [1], the “listed as a hit” value is “yes”.
Take “Acidic leucine-rich nuclear phosphoprotein 32 family member A, P39687”: the “listed as a hit” value in [2] is reported as “yes”.
Turning to “Spectrin alpha chain, erythrocytic 1, P02549”, in the experiment with Ankyrin-1, the “listed as a hit” value is reported as “yes”.
Consider Heat shock protein HSP 90-beta, P08238, for which the “listed as a hit” value in experiment [3] and in [4] was “yes” throughout.
As to Filamin-B, O75369, the “listed as a hit” value in the experiment with Filamin-C was “yes”.
Regarding “Heterogeneous nuclear ribonucleoprotein A1, P09651”, in [5], the “listed as a hit” value was “yes”.
For the substance Matrin-3, P43243, the “listed as a hit” value in experiment [6] is reported as “yes”.
Turning to “Isoleucine--tRNA ligase, cytoplasmic, P41252”, in experiment [7], the “listed as a hit” value is given as “yes”.
As for Plastin-2, P13796, in the experiment with Plastin-1, the “listed as a hit” value is “yes”.
Consider “Platelet-activating factor acetylhydrolase IB subunit alpha2, P68402”, for which the “listed as a hit” value in experiment [8] is recorded as “yes”.
On to Splicing factor 3B subunit 2, Q13435, for which the “listed as a hit” value in experiment [9] was “yes”.
On to Stathmin, P16949, for which the “listed as a hit” value in the experiment with Tubulin alpha-4A chain is listed as “yes”.
As to Tubulin alpha-1C chain, Q9BQE3, the “listed as a hit” value with Tubulin beta-2B chain is listed as “yes”.
Regarding Elongation factor 1-alpha 1, P68104, the “listed as a hit” value with Tubulin beta-4B chain was “yes”.
In the case of “Heterogeneous nuclear ribonucleoprotein D-like, O14979”, the “listed as a hit” value (with Zincore component SEPHS1; in experiment [10]) was “yes” each time.
In the case of “Heterogeneous nuclear ribonucleoproteins C1/C2, P07910”, the “listed as a hit” value in experiment [11] and in experiment [12] was “yes” each time.
